PubChem BioAssay (NCATS)
Inconclusive results are not listed. Activity calls are given as the source filed them. Unless noted, calls come from the whole dose curve; as a rule, active = well fitted curve in the direction sought with a large enough effect; inconclusive = small, poorly fitted or top-dose-only effect, or another doubt; inactive = no such curve, though single readings can be large; an effect the other way counts as inactive or inconclusive.

Key:
[1] = Cell Viability - Jurkat (AID 426;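 active = dose-dependent loss of cell ATP signal giving a full or clear fitted curve, ranked by lower potency value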; note: potency is the fitted concentration of half-maximal effect); details: qHTS
Method in brief: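 Jurkat (clone E6-1, human T-cell leukemia) cells, 5000/well in complete medium, were exposed to compound for 40 hr at 37 °C. Viability was read as intracellular ATP by CellTiter-Glo luminescence; AC50 came from Hill fits of concentration-response data.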

[2] = Cell Viability - LYMP2-001 (AID 921); details: LYMP2-001 lymphoblastoid cell viability; series mostly up to 92.2 µM; note: nearly all actives have a fitted effect of over 70% in size
Method in brief: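 CellTiter-Glo luminescence (intracellular ATP) after 24 hr compound exposure at 37 C, 2500 lymphoblastoid cells/well in complete medium. AC50 fitted with standard Hill equation; tetraoctylammonium bromide positive control.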

[3] = MultiTox-Fluor Cytotoxicity Assay - LYMP1-002 - Dead Cells (AID 960); details: LYMP1-002 lymphoblastoid cells, dead-cell protease fluorescence; series mostly up to 46.1 µM; note: nearly all actives have a fitted effect of over 60% in size
Method in brief: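 Human lymphoblastoid cells (LYMP1-002), 2500/well in complete medium, were exposed to compounds for 16 hr at 37 C. Dead-cell protease activity was read as bis-AAF-R110 fluorescence (Ex/Em 485/520), normalized to DMSO and 15 uM tetraoctylammonium bromide; AC50 from Hill fits.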

[4] = Cell Viability - LYMP1-003 - Assay at 40 hr (AID 964); details: LYMP1-003 lymphoblastoid viability; series mostly up to 92.2 µM; note: nearly all actives have a fitted effect of over 60% in size
Method in brief: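 Human lymphoblastoid LYMP1-003 cells, 2500/well in complete medium, rested 5 hr at 37 C, then exposed to compounds for 40 hr at 37 C. Viability read as intracellular ATP by CellTiter-Glo luminescence; AC50 from Hill fits of concentration-response data.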

[5] = Cell Viability - LYMP2-003 (AID 965); details: LYMP2-003 lymphoblastoid cell viability; series mostly up to 92.2 µM;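 note: cells exposed to compounds for 24 h before reading; nearly all actives have a fitted effect of over 50% in size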
Method in brief: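 CellTiter-Glo luminescence (cellular ATP) after 24 h compound exposure at 37 C in complete medium; 2500 cells/well, 5 h settling beforehand. Concentration-response fitted to standard Hill equation for AC50. Tetraoctylammonium bromide served as positive control.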

[6] = Cell Viability - LYMP2-005 (AID 967); details: LYMP2-005 lymphoblastoid cell viability; series mostly up to 92.2 µM
Method in brief: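 Steps: seed 2500 LYMP2-005 cells/well, incubate 5 h at 37 C, add compound, incubate 24 h at 37 C, add CellTiter-Glo, wait 30 min at RT, read luminescence. Concentration-response data fitted to Hill equation for AC50.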

[7] = Cell Viability - LYMP2-011 (AID 969); details: LYMP2-011 lymphoblastoid cells viability; series mostly up to 92.2 µM; note: nearly all actives have a fitted effect of over 60% in size
Method in brief: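 Human lymphoblastoid cells (2500/well) were plated in complete medium, preincubated 5 hr at 37 C, then exposed to compounds for 24 hr at 37 C. Intracellular ATP was read by CellTiter-Glo luminescence, and AC50 came from Hill-equation concentration-response fits.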

[8] = Cell Viability - LYMP2-013 (AID 970); details: LYMP2-013 lymphoblastoid cells viability; series mostly up to 92.2 µM; note: nearly all actives have a fitted effect of over 55% in size
Method in brief: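 Human lymphoblastoid cells, 2500/well, were preincubated 5 hr at 37 C, then treated with compounds for 24 hr at 37 C in complete medium. Intracellular ATP was read by CellTiter-Glo luminescence; AC50 from Hill-equation fits of concentration-response data.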

[9] = Cell Viability - LYMP2-017 (AID 972); details: LYMP2-017 lymphoblastoid cell viability; series mostly up to 92.2 µM; note: nearly all actives have a fitted effect of over 55% in size
Method in brief: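 Human lymphoblastoid cells (2500/well) were seeded in complete medium, held 5 hr at 37 C, then exposed to compounds for 24 hr at 37 C. Intracellular ATP was read by CellTiter-Glo luminescence after 30 min at room temperature, with AC50 values from Hill-equation fits.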

[10] = Cell Viability - LYMP2-019 (AID 973); details: LYMP2-019 lymphoblastoid cell line viability; series mostly up to 92.2 µM; note: nearly all actives have a fitted effect of over 55% in size
Method in brief: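 Human lymphoblastoid cells were seeded at 2500 cells/well, preincubated 5 hr at 37 C, then exposed to compounds for 24 hr at 37 C in complete medium. Intracellular ATP was measured by CellTiter-Glo luminescence; AC50 from Hill fits.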

[11] = Cell Viability - LYMP2-021 (AID 974); details: LYMP2-021 lymphoblastoid cells viability; series mostly up to 92.2 µM;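 note: compound exposure lasts 24 hours at 37 °C; nearly all actives have a fitted effect of over 55% in size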
Method in brief: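 Human lymphoblastoid cells (2500/well) were preincubated 5 hr at 37 C, then exposed to compounds for 24 hr at 37 C in complete medium. Intracellular ATP was read by CellTiter-Glo luminescence; AC50 came from Hill-equation fits of concentration-response data.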

[12] = Cell Viability - LYMP2-023 (AID 975); details: LYMP2-023 lymphoblastoid cell viability; series mostly up to 92.2 µM
Method in brief: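 Human lymphoblastoid cells (2500/well) were preincubated 5 hr at 37 C, then exposed to compounds for 24 hr at 37 C in complete medium. Cellular ATP was read by CellTiter-Glo luminescence, and AC50 came from Hill-equation fits.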

[13] = Cell Viability - LYMP2-010 (AID 981); details: LYMP2-010 lymphoblastoid cell viability, qHTS; series mostly up to 92.2 µM; note: nearly all actives have a fitted effect of over 55% in size
Method in brief: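 Human lymphoblastoid LYMP2-010 cells (2500/well) were preincubated 5 hr at 37 C, then exposed to compounds for 24 hr at 37 C in complete medium. Intracellular ATP was measured by CellTiter-Glo luminescence after 30 min at room temperature; AC50 from Hill-fitted concentration-response.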

[14] = Cell Viability - LYMP2-014 (AID 983); details: LYMP2-014 lymphoblastoid cells, viability qHTS; series mostly up to 92.2 µM; note: nearly all actives have a fitted effect of over 50% in size
Method in brief: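 Human lymphoblastoid cells (2500/well) were pre-incubated 5 hr at 37 C, then exposed to compounds in complete medium for 24 hr at 37 C. Intracellular ATP was read by CellTiter-Glo luminescence after 30 min at room temperature; AC50 from Hill fits.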

[15] = Cell Viability - LYMP2-016 (AID 984); details: LYMP2-016 lymphoblastoid cell viability, qHTS; series mostly up to 92.2 µM; note: nearly all actives have a fitted effect of over 55% in size
Method in brief: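 qHTS, 1536-well: 2500 LYMP2-016 cells/well, 5 hr 37 C, compound added, 24 hr 37 C, CellTiter-Glo 30 min RT, luminescence. Tetraoctylammonium bromide positive control. AC50 via Hill fit.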

[16] = Cell Viability - LYMP2-020 (AID 986); details: series mostly up to 92.2 µM; note: nearly all actives have a fitted effect of over 55% in size
Method in brief: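 Human lymphoblastoid cells, 2500/well, were pre-incubated 5 hr at 37 C, then exposed to compounds for 24 hr at 37 C in complete medium. Intracellular ATP was read by CellTiter-Glo luminescence, and AC50 was derived by Hill fitting of concentration-response data.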

[17] = Cell Viability - LYMP2-022 (AID 987); details: LYMP2-022 lymphoblastoid cell viability; series mostly up to 92.2 µM; note: nearly all actives have a fitted effect of over 55% in size
Method in brief: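 Human lymphoblastoid cells, 2500/well, preincubated 5 hr at 37 C, then exposed to compounds over a concentration range for 24 hr at 37 C in complete medium. Viability read as intracellular ATP by CellTiter-Glo luminescence after 30 min at room temperature; AC50 from Hill fits.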

[18] = Cell Viability - LYMP2-024 (AID 988); details: LYMP2-024 lymphoblastoid cell viability; series mostly up to 92.2 µM; note: nearly all actives have a fitted effect of over 60% in size
Method in brief: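 Human lymphoblastoid cells (2500/well) in complete medium were preincubated 5 hr at 37 C, then exposed to compounds for 24 hr at 37 C. Intracellular ATP was read by CellTiter-Glo luminescence; AC50 from Hill-equation fits of concentration-response data.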

[19] = qHTS assay for small molecule disruptors of the mitochondrial membrane potential - 1 hr assay (AID 651754; calls by dose curve; note: nearly all actives have a fitted effect of over 35% in size); details: series mostly up to 92.2 µM
Method in brief: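 HepG2 cells, attached overnight at 37C, were exposed to compound or DMSO vehicle for 1 hr at 37C, 5% CO2, then stained with Mito-MPS dye for 30 min. Red aggregate versus green monomer fluorescence reports membrane potential.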

[20] = molecular target: Tumor necrosis factor (Homo sapiens) (UniProt P01375); assay: qHTS assay to identify small molecules that stimulate Tumor Necrosis Factor-alpha (TNF-alpha) secretion (AID 651757; active = well fitted curve in the direction sought with a large enough effect in the signal ratio; the % refers to the signal ratio); details: Human cells, HTRF 665/615 ratio; series mostly up to 92.2 µM
Method in brief: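 THP-1 cells were exposed to compounds for 17 hrs at 37 C, after which secreted TNF-alpha was measured by homogeneous HTRF (TR-FRET) using cryptate- and XL665-labeled anti-TNF-alpha antibodies, read after 3 hr at room temperature.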

Measured: Potency

Tumor necrosis factor (Homo sapiens), sequence (P01375 whole entry, looked up): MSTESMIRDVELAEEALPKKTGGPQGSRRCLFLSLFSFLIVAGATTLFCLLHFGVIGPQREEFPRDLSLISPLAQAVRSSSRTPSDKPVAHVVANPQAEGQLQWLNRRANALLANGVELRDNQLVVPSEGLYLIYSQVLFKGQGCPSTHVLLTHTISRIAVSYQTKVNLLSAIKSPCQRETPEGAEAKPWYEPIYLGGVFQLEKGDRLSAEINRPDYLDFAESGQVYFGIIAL

CC(C)(C)OO
inactive: [1] > 92 µM | [2] | [3] | [4] | [5] | [6] | [7] | [8] | [9] | [10] | [11] | [12] | [13] | [14] | [15] | [16] | [17] | [18] | [19] | [20]

Brc1ccc(Oc2cc(Br)c(Br)cc2Br)c(Br)c1
inactive: [2] | [3] | [4] | [5] | [6] | [7] | [8] | [9] | [10] | [11] | [12] | [13] | [14] | [15] | [16] | [17] | [18] | [20]

Cc1cccc(C#N)c1
inactive: [1] > 92 µM | [2] | [3] | [4] | [5] | [6] | [7] | [8] | [9] | [10] | [11] | [12] | [13] | [14] | [15] | [16] | [17] | [18] | [19] | [20]

Clc1nc(Cl)nc(Nc2ccccc2Cl)n1
inactive: [1] > 92 µM | [2] | [3] | [4] | [5] | [6] | [7] | [8] | [9] | [10] | [11] | [12] | [13] | [14] | [15] | [16] | [17] | [18] | [19] | [20]

C=CCOC(C)=O
inactive: [1] > 92 µM | [2] | [3] | [4] | [5] | [6] | [7] | [8] | [9] | [10] | [11] | [12] | [13] | [14] | [15] | [16] | [17] | [18] | [19] | [20]

O=NN(CCO)CCO
inactive: [1] > 92 µM | [2] | [3] | [4] | [5] | [6] | [7] | [8] | [9] | [10] | [11] | [12] | [13] | [14] | [15] | [16] | [17] | [18] | [19] | [20]

Oc1ccc(Cl)cc1Cl
inactive: [1] > 92 µM | [2] | [4] | [5] | [6] | [7] | [8] | [9] | [10] | [11] | [12] | [13] | [14] | [15] | [16] | [17] | [18] | [19] | [20]
